SW480 rerep: inducers of DNA re-replication in SW480 colon cancer cells | Potency, µM (doses to about 46.1 µM), most hits filed as activators | 340,000 tested, 1.8% active | SW480 DNA re-replication, Hoechst DNA content imaging, 48 h; note: nearly all actives have a fitted effect of over 55% in size
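SW480 cells exposed to compounds for 48 hr at 37 C, 5% CO2, then Hoechst-stained 40 min. Nuclear DNA content imaged by fluorescence scanning (405 nm excitation, 500-530 nm emission); re-replication scored as increased high-intensity nuclei.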
MCF10A rereplic: inducers of DNA re-replication in MCF 10A breast cells; MCF 10A DNA re-replication, Hoechst nuclear intensity, 48 h; Potency, µM (highest dose often 46.1 µM), usual class: activators; 350,000 tested, 2.9% active; note: nearly all actives have a fitted effect of over 50% in size
VP16 counter: Gal4-VP16 reporter inhibition counter-screen. 310,000 tested, 3.5% active. Potency, µM (top dose mostly 53.6 µM), hits mostly inhibitors. Drosophila S2 Gal4-VP16 UAS-luciferase, luminescence, 20 h. AID 2546;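 note: Gal4-VP16 expression switched on by copper sulfate through the metallothionein promoter; nearly all actives have a fitted effect of over 50% in size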
ELG1 DNA repair: inhibitors of ELG1-dependent DNA repair in HEK293T cells | HEK293T ELG1-luciferase reporter, luminescence, 16 h; DNA damage induced by 5-fluorouridine | Potency, µM (top dose mostly 46.1 µM), usual class: inhibitors | 330,000 tested, 2.3% active; note: nearly all actives have a fitted effect of over 55% in size
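Reporter activity after DNA damage by 5-fluorouridine is monitored. Compound-treated cells incubate 16 hr at 37 °C, then ONE-Glo is added for 30 min before luminescence reading.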
RORgamma inh: ROR gamma (mouse) transcription inhibition; P51450; Drosophila S2 Gal4-RORgamma UAS-luciferase reporter, 20 h; Potency, µM (series often up to 53.6 µM), usual class: inhibitors; 310,000 tested, 5.4% active; AID 2551; note: nearly all actives have a fitted effect of over 60% in size
Target sequence (P51450 whole entry, looked up, the tested form may be a part): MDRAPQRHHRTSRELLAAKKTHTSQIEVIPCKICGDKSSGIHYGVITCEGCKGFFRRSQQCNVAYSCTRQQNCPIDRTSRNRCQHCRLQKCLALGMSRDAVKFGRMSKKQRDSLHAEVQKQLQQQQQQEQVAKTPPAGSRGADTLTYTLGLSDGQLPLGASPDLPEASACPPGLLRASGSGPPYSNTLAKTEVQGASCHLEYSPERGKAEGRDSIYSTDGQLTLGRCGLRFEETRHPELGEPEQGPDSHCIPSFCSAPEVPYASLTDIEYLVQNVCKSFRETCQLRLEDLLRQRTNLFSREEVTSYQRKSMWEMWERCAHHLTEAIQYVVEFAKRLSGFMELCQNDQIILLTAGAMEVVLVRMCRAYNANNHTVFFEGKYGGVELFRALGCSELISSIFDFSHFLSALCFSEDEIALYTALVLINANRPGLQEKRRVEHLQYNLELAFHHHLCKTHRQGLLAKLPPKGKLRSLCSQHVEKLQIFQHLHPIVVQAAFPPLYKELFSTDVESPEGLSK
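Using a luciferase readout, inhibitors were identified by reduced reporter activity in Drosophila cells coexpressing a copper-inducible Gal4–ROR gamma fusion and UAS-driven Photinus luciferase, incubated 20 hr after 700 uM copper sulfate.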
Hits are given with their value; 0 = inactive; ? = inconclusive; - = not tested or not shown; ! = repeats disagree; [ ] = dose if it differs, or a comment. This is a sample that favours compounds with a hit; in the whole collection about 10% have one here. Calls come from the whole dose curve; as a rule, active = well fitted curve in the direction sought with a large enough effect; inconclusive = small, poorly fitted or top-dose-only effect, or another doubt; inactive = no such curve, though single readings can be large; an effect the other way counts as inactive or inconclusive.

SMILES	SW480 rerep	MCF10A rereplic	VP16 counter	ELG1 DNA repair	RORgamma inh
COC(c1ccccc1)c1nnc(CCC(=O)N2CCN(C3CCCC3)CC2)o1 (stereo unspecified)	0	0	0	?	0
Cn1c(=S)[nH]c2ccccc21	0	0[0.0737 µM]	?	0	13µM
COC(=O)Cn1c(=O)c2c(nc3n2CCCN3Cc2ccccc2)n(C)c1=O	0	0	0	0	0
Cc1cccc2cc(C#N)c(NCc3ccccc3)nc12	?	23µM	7.1µM	0	5.6µM
CSc1ccc(-c2nc(CSCC(=O)N3CCOCC3)c(C)o2)cc1	0	0	0	?	0
CCc1ccc(/C=N/n2c(COc3ccccc3)n[nH]c2=S)cc1	0	0	?	0	0.89µM
O=C(c1cccc(S(=O)(=O)N2CCOCC2)c1)N(Cc1ccc(F)cc1)Cc1ccco1	0	2.1µM	0	0	0
COc1cc2c(cc1NC(=S)NC(=O)/C=C/c1ccco1)oc1ccccc12	0	?	5µM	0	3.2µM
O=[N+]([O-])c1ccc(/C=N/Nc2nc(N3CCCCCC3)nc(N3CCCCCC3)n2)o1	?	?	?	23µM	11µM
CC1=NN(c2ccccc2)C(=O)C1C(=O)c1ccc(Cl)cc1 (stereo unspecified)	0	0	?	0	11µM
CCN(CC)C(=O)c1sc(NC(=O)C(Sc2ccccc2)c2ccccc2)c(C(=O)OC(C)C)c1C (stereo unspecified)	0	0	0	?	0
O=C(CN(C(=O)c1csnn1)c1ccc(Cl)cc1)NCc1ccc2c(c1)OCO2	0	0	0	0	0
C/C(=N\NC(=O)c1cccc(Br)c1)c1ccccn1	?	2.9µM	0.028µM	?	0.1µM
C/C(=N\Nc1cc(N2CCOCC2)nc(C)n1)c1cccc([N+](=O)[O-])c1	0	0	0	14.6µM	0
Cc1ccc(CNC(=O)COc2ccc(C(=O)c3ccc(F)cc3)cc2)cc1	?	16.4µM	0	0	0
CCN1CCN(C(=O)/C(C#N)=C/c2ccc(OC(F)F)cc2)CC1	0	0	0	0	0
O=C(Cc1ccccc1)N/N=C/c1cc(Br)cc(Br)c1O	4.1µM	7.3µM	1.6µM	6.5µM	0.79µM
Cc1cnc(NC(=O)c2sc3ccccc3c2Cl)s1	0	0	5µM	?	2µM
COc1ccc(C(=O)N/N=C(\C)c2ccccn2)cc1OC	?	?	0.56µM	?	0.35µM
Nc1c(C(=O)N/N=C/c2ccccc2Cl)oc2nc(-c3ccccc3)cc(-c3ccco3)c12	18.4µM	8.2µM	0	?	0
CCCc1c2ccccc2nc2ccccc12	0	0	0	?	0
COc1ccc(-c2cc(C(F)(F)F)nc(SCC(=O)NCc3cccs3)n2)cc1	0	0	?	?	0
O=C(NC1CCN(Cc2ccccc2)CC1)c1ccccc1Cl	0	0	0	0	0
COc1ccc(NC2CCCN(C(=O)C3(C)CCCCC3)C2)cc1OC (stereo unspecified)	0	0	0	?	0
COc1cc(NC(=O)c2ccco2)c(C(=O)OCC(=O)c2c[nH]c3ccccc23)cc1OC	?	23µM	?	8.2µM	?
SMILES	SW480 rerep	MCF10A rereplic	VP16 counter	ELG1 DNA repair	RORgamma inh
CC(C)C(=O)n1nc(-c2cccnc2)nc1NCc1cccs1	0	0	0	0	0
COc1ccc(-c2nn(-c3ccccc3)cc2C(=O)N(C)CC(=O)Nc2ccc(N3CCOCC3)cc2)cc1	0	0	-	0	-
CN1C(=O)c2ccc(C(=O)Nc3ccc4c(c3)OCO4)cc2C1=O	0	0	0	?	0
COC(=O)c1ccccc1NC(=S)N(Cc1ccc2c(c1)OCO2)Cc1cc2ccc(C)cc2[nH]c1=O	0	0	0	5.8µM	0
CCc1ccc(NC(=O)C2CCN(c3ncnc4c3nc3n4CCCCC3)CC2)cc1	0	0	0	2.6µM	0
O=C(COc1ccc2c3c(c(=O)oc2c1)CCCC3)NCc1cccnc1	0	0	0	0	0
O=c1c2cc(Cl)ccc2[nH]c(=S)n1Cc1ccco1	?	0	5.62µM	0	2.24µM
Cc1cc(NC(=O)CN2CCOCC2)n(-c2nc3ccccc3s2)n1	0	14.6µM	0	-	3.55µM
O=C(CSc1n[nH]c(=O)n1C1CC1)Nc1ccc(F)c([N+](=O)[O-])c1	0	0	-	0	-
COc1ccccc1C=CC(=O)C=Cc1ccccc1OC	8.2µM	3.3µM	-	-	-
O=C(NC(=S)NC1CCCC1)c1ccccc1Br	0	0	?	0	4.5µM
Cc1c(NC(=O)C(C)OC(=O)CCc2c[nH]c3ccccc23)c(=O)n(-c2ccccc2)n1C (stereo unspecified)	0	0	-	0	-
CCCCCCc1cc2cc(C(=O)NCc3ccccc3)c(=N)oc2cc1O	?	7.31µM	?	0	?
C=CCc1ccccc1OCCNCc1ccccc1	0	0	0[10 µM]	0	0
Cc1ccc(NC(=O)Nc2ccccc2CC[N+](=O)[O-])cc1	0	0	0	0	0
CCc1ccc(NC(=O)c2cnn3ccccc23)cc1	0	0	?	?	13µM
COCCn1c(=O)c(-c2cccs2)nc2cnc(N3CCOCC3)nc21	-	-	0	-	0
CC1CCCCN1S(=O)(=O)c1ccc(C(=O)N2CCOCC2)cc1 (stereo unspecified)	0	0	0	0	0
Cc1ccc(O)c(C(=O)c2cc(C#N)c(=O)n(-c3nccs3)c2)c1	0	12µM	0	0	?
Cc1ncc(CO)c(/C=N/NC(=O)c2ccoc2C)c1O	?	0	-	?	-
COc1ccccc1NC(=S)NCC1CCCO1 (stereo unspecified)	0	0	?	0	?
COc1ccc(C(=O)/C=C/Nc2ccc(S(=O)(=O)Nc3ncccn3)cc2)cc1	-	-	0	?	0
CCN(C(=O)COC(=O)c1c2c(nc3ccccc13)/C(=C/c1ccccc1)CC(C)C2)C1CCS(=O)(=O)C1 (stereo unspecified)	7.3µM	?	0	6.5µM	0
Cc1[nH]c2ccccc2c1-c1csc(N)n1	0	0	0	0	0
COc1ccc(C(=O)Oc2cc(/C=N/NC(N)=S)ccc2OC)cc1	0	0	22µM	?	11µM
SMILES	SW480 rerep	MCF10A rereplic	VP16 counter	ELG1 DNA repair	RORgamma inh
O=C(Nc1cccc(C(=O)N2CCOCC2)c1)c1ccc([N+](=O)[O-])cc1	0	0	0	0	0
COC(=O)c1ccccc1NC(=O)N1c2ccccc2Sc2ccccc21	0	8.2µM	0	0	0[10 µM]
Oc1ccc(Br)cc1/C=N/N1CCCCC1	0	0	0	?	0
Cc1cccc2cc(C#N)c(NCCNS(=O)(=O)c3ccccc3)nc12	?	21µM	0	0	0
CN(C)S(=O)(=O)Oc1ccc(C(=O)Nc2cccc(Cl)c2)cc1	0	?	13µM	?	?
CSCC[C@H](NC(=O)[C@@H]1CCCN1C(=O)[C@H](CCCN=C(N)N)NC(=O)[C@H](CC(C)C)NC(=O)[C@@H]1CCCN1C(=O)[C@@H](NC(=O)[C@@H](N)CCC(N)=O)C(C)C)C(=O)N[C@H](C(=O)N[C@@H](Cc1ccc(O)cc1)C(=O)N[C@@H](CCCCN)C(=O)O)[C@@H](C)O	-	-	0	-	0
COCC(=O)N1CCC2(CC1)CCN(C(=O)Nc1cccc(F)c1)CC2	-	-	0	-	0
COc1ccc(N(C)S(=O)(=O)c2cccc(C(=O)NC3CCCCCC3)c2)cc1	0	?	0	?	0
CCOc1ccc(/C=C/c2nc(C#N)c(NCCCOC)o2)cc1	2.06µM	3.66µM	0	0	?

Screening results: PubChem BioAssay, National Center for Advancing Translational Sciences (NCATS)
